GluA2 TARP mod = GluA2-stargazin AMPA receptor complex modulation; O88602+P19491; HEK293 GluA2+stargazin, membrane potential dye (FDSS), glutamate EC50; hits were called plate by plate, in both directions; calls only at 30 µM; 3.5% of 40,000 active; AID 1259245;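 active = any of four per-well response measures lying three or more SD from its plate-wide compound average, in either direction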
Target sequence (O88602 whole entry, looked up): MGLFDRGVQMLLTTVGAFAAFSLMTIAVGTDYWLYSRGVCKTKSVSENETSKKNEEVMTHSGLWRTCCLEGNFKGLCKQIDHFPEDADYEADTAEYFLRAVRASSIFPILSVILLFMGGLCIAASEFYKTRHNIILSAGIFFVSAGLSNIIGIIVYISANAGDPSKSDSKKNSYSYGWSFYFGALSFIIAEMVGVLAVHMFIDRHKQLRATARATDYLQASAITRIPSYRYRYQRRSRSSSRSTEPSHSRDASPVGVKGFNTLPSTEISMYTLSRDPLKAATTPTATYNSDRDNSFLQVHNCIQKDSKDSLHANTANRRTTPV
Target sequence (P19491 whole entry, looked up): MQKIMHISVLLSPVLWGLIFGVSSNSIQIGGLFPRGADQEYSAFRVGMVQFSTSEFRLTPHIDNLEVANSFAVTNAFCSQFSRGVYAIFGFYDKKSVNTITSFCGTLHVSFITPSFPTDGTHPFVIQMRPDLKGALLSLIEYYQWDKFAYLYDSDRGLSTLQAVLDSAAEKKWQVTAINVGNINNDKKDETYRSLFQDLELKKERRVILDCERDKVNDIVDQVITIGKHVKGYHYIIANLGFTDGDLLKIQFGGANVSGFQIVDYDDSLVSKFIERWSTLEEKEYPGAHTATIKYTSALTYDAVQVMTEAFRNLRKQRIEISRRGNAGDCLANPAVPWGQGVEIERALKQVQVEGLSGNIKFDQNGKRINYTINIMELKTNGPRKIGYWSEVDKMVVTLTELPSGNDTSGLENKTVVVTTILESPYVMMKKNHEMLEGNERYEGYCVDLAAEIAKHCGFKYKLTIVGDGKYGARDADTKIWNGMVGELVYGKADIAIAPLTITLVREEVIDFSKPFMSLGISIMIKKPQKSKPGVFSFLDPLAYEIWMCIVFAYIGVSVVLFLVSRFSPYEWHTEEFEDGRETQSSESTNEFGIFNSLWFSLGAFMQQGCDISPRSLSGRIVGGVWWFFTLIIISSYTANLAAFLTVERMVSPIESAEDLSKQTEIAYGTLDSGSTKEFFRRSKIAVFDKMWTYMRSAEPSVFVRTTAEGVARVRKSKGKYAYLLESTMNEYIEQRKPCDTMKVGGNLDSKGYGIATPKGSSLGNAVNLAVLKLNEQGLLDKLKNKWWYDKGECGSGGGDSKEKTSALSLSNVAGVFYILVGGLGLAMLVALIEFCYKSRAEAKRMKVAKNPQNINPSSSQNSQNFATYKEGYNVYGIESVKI
GIRK2 activator = Activators of human GIRK2-containing channels | P48051 | HEK293 GIRK2/NPY4 cells, thallium flux fluorescence | activation (% efficacy), % for hits at 37.5 µM | 34,000 tested, under 10 active;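 active = primary screen hit, no activity in plain HEK293 cells, and in GIRK2-only cells above 5% efficacy rising with concentration; inactive = the rest, including fluorescent compounds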;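 also: efficacy is normalized control-subtracted fluorescence 15 s after thallium addition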
* hit, by the source's call; i = inactive; . = not tested or not shown; + = active, no number. Only a selection was taken, and hits are over-represented in it overall.

SMILES	GluA2 TARP mod	GIRK2 activator
O=C(CCCc1ccccc1)NCC#CCN1CCc2ccccc2C1	+	i
CC(=O)Cc1nsc(NC(=O)c2cc(-c3ccc([N+](=O)[O-])cc3)oc2C)n1	+	i
COc1ccc(-n2nnc3c(N4CCN(C(=O)c5ccccc5C(F)(F)F)CC4)ncnc32)cc1	i	.
O=S(=O)(NCC#CCN1CCc2ccccc2C1)c1cccc(Cl)c1	i	i
Cc1cc(C)c(S(=O)(=O)NC(C)C)c(C)c1N(C)S(C)(=O)=O	i	.
CNc1cc(S(=O)(=O)N2CCCCC2)ccc1OC	i	.
COCCNc1nc2c(S(=O)(=O)c3ccccc3)nnn2c2ccc(Cl)cc12	i	i
CCCn1c(=O)c2c(nc3n2CC(C)CN3c2ccc(OC)cc2OC)n(C)c1=O (configuration not stated)	i	.
O=C(Nc1nc2ccc([N+](=O)[O-])cc2s1)c1ccc(S(=O)(=O)N2CCCCC2)cc1	i	.
O=C1CC(c2nc3ccccc3n2Cc2ccccc2F)CN1Cc1ccccc1 (configuration not stated)	+	.
CCOc1ccc2ccccc2c1C(=O)NCC(O)c1ccc(C(F)(F)F)cc1 (configuration not stated)	.	i
CC(C)N(CC#CCNS(=O)(=O)c1ccc2ccccc2c1)C(C)C	+	.
CCCNC(=O)Cn1cc(OC)c(=O)cc1CSc1nc(C)cc(C)n1	+	i
COc1ccc(S(=O)(=O)N2CCN(c3ccc(-c4cccs4)nn3)CC2)cc1OC	i	i
COc1ccc(CCNC(=O)Nc2ccc3c(c2)N(S(=O)(=O)c2ccccc2)CCC3)cc1	+	.
COc1cc(C(=O)NCC(c2ccc(F)cc2)N(C)C)c([N+](=O)[O-])cc1OC (configuration not stated)	i	.
CC(C)CC(=O)NCCCn1nc(-c2ccc(F)cc2)ccc1=O	i	i
Cc1ccc(F)cc1NC(=O)Cn1c(C)cc(C)c(-c2nc(-c3ccc(Cl)cc3)no2)c1=O	i	.
O=c1ccc(-c2ccccc2)nn1CCCNS(=O)(=O)c1ccc2c(c1)CCCC2	+	i
COc1cc(-c2nc(COC(=O)c3nnn(-c4ccc(F)cc4)c3C)c(C)o2)cc(OC)c1OC	i	i
CN(C)CCNC(=O)C(=O)NCCC(O)c1ccco1 (configuration not stated)	i	i
C=CCn1c(SCC(=O)NCC2CCCO2)nc2scc(-c3ccc(Cl)cc3)c2c1=O (configuration not stated)	i	i
CC(=O)c1sc(NC(=O)CCCS(=O)(=O)c2ccc(C)cc2)nc1-c1ccccc1	i	i
O=C(NCC(c1cccc2ccccc12)N1CCOCC1)c1ccc(Br)o1 (configuration not stated)	+	i
CCOc1ccc(Br)cc1S(=O)(=O)N(CC)C1CCCCC1	i	.
SMILES	GluA2 TARP mod	GIRK2 activator
O=C(C1CCCCC1)N(CCN1CCOCC1)c1nc2c(F)cccc2s1	i	i
CC(Oc1ccccc1F)C(=O)NCCCn1nc(-c2ccco2)ccc1=O (configuration not stated)	+	i
CCOC(=O)Cn1c(C)cn2c3c(=O)n(CCc4ccccc4)c(=O)n(C)c3nc12	i	i
Cc1ccc(C)c(N2CCN(C(=O)c3ccc(Cn4c(=O)[nH]c5ccccc5c4=O)cc3)CC2)c1	+	i
COc1ccc(CNC(=O)Cc2nnc(-c3ccc(C)cc3)o2)c(OC)c1	.	i
O=C(NCC1(O)CCOCC1)C(=O)Nc1ccc(F)c(F)c1	+	i
COc1ccc(C)cc1S(=O)(=O)N1CC(C)CC(C)C1 (configuration not stated)	i	.
O=C(NCC(O)(c1ccccc1)C(F)(F)F)C1c2ccccc2Oc2ccccc21 (configuration not stated)	+	i
O=C(c1ccc(S(=O)(=O)N2CCOCC2)cc1)N(C(=O)N1CCCCC1)c1ccc(Cl)cc1	i	.
O=C(NCC(c1cccc2ccccc12)N1CCOCC1)c1ccc(Br)cc1 (configuration not stated)	+	i
Cc1cccc(C)c1N1CCN(C(=O)c2ccc3c(c2)OCO3)CC1	+	.
CC(C)OC(=O)C1(C(=O)OC(C)C)CC2(COC(c3ccccc3)OC2)C1	+	i
COC(=O)Nc1nc(CC(=O)Nc2cccc(NC(C)=O)c2)cs1	.	i
O=C(NNC(=O)c1cc2ccccc2oc1=O)c1ccc(=O)n(Cc2ccccc2)c1	+	i
CCCn1c(C2CC(=O)N(CCc3ccccc3)C2)nc2ccccc21 (configuration not stated)	+	.
CC(C)S(=O)(=O)c1cccc(C(=O)Nc2sc3c(c2C(N)=O)CCCC3)c1	i	i
CC1CCCCN1S(=O)(=O)c1ccc(C(=O)Nc2ccccc2Oc2ccccc2)cc1 (configuration not stated)	i	.
COc1cc(S(=O)(=O)NCCNc2cc(-n3cccn3)ncn2)c(C)cc1C	i	i
CSc1nn(CC(=O)Nc2cccc(C)c2C)c(N)c1S(C)(=O)=O	+	i
CNC(=O)Cn1nnn(-c2ccc(NC(=O)C(C)(C)Oc3ccc(Cl)cc3)cc2)c1=O	i	i
COc1ccccc1CNC(=O)CCc1csc(NC(=O)c2ccc(F)cc2)n1	i	i
COc1cc(Br)c(/C=C/c2ccc3cccc(O)c3n2)cc1OC	i	.
COc1ccc(-c2csc(NC(=O)c3cccc(S(=O)(=O)C(C)C)c3)n2)cc1	i	i
COc1cc(OC)cc(C(=O)Nc2nnc(-c3ccc(C)cc3C)o2)c1	+	.
COc1ccc(C(=O)NCC(c2ccco2)N(C)C)c(OC)c1 (configuration not stated)	i	i
SMILES	GluA2 TARP mod	GIRK2 activator
O=[N+]([O-])c1ccc(/C=N\O)s1	.	i
COc1ccc(S(=O)(=O)Nc2nc(CCC(=O)NCCc3ccccc3)cs2)cc1	i	i
CCN1CC(c2nc3ccccc3n2Cc2ccccc2)CC1=O (configuration not stated)	i	.
CCCCN1CC(c2nc3ccccc3n2Cc2ccc(Cl)cc2)CC1=O (configuration not stated)	i	.
COCCCN1CCc2nc(SCc3cccc(Br)c3)[nH]c(=O)c2C1	i	i
CC(=O)OC(Cn1nc(C)cc1C)Cn1c2ccccc2c2ccccc21 (configuration not stated)	i	i
COc1ccccc1-c1cnn2c(N3CCN(CC#N)CC3)cc(C)nc12	i	i
CC(=O)NCCc1nc2ccccc2n1CCCOc1cc(C)ccc1C(C)C	+	i
COc1ccccc1CNC(=O)c1csc(NS(=O)(=O)c2cccs2)n1	i	i
COc1ccc(-c2cc(C(=O)Nc3ccc4c(c3)OCO4)c3ccccc3n2)c(OC)c1	i	.
O=C(CC1CCCCN1S(=O)(=O)c1ccccc1)NC1CCCCC1 (configuration not stated)	+	.
COCC(=O)NCc1cc(C)on1	i	i
O=C(/C=C/c1cccc([N+](=O)[O-])c1)N(CCN1CCOCC1)c1nc2ccc(F)cc2s1	+	.
O=C(C1CC1)N1CCc2ccc(NS(=O)(=O)c3ccc(Cl)cc3)cc21	i	i
CC(C)(C)n1nc2c(c1NC(=O)C(=O)NCc1cccs1)CSC2	i	i

From PubChem BioAssay
